Screening data: PubChem, several laboratories
Only some compounds are listed: those with a hit (about 2.7% of all), similar ones and a draw of the others.
ANO1 block: inhibitors of mouse TMEM16A calcium-activated chloride channel; HEK293 TMEM16A/YFP iodide influx fluorescence, ionomycin; normalized B-score (activity score, 25-100; higher = stronger inhibition) at 10 µM; actives 1.2% (n = 310,000);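 active means ratio plate-corrected score three or more library SD toward inhibition, starting fluorescence score within five deviations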;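 further: score derived from kinetic fluorescence span divided by baseline fluorescence per well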
Target sequence (Q8BHY3 whole entry, looked up): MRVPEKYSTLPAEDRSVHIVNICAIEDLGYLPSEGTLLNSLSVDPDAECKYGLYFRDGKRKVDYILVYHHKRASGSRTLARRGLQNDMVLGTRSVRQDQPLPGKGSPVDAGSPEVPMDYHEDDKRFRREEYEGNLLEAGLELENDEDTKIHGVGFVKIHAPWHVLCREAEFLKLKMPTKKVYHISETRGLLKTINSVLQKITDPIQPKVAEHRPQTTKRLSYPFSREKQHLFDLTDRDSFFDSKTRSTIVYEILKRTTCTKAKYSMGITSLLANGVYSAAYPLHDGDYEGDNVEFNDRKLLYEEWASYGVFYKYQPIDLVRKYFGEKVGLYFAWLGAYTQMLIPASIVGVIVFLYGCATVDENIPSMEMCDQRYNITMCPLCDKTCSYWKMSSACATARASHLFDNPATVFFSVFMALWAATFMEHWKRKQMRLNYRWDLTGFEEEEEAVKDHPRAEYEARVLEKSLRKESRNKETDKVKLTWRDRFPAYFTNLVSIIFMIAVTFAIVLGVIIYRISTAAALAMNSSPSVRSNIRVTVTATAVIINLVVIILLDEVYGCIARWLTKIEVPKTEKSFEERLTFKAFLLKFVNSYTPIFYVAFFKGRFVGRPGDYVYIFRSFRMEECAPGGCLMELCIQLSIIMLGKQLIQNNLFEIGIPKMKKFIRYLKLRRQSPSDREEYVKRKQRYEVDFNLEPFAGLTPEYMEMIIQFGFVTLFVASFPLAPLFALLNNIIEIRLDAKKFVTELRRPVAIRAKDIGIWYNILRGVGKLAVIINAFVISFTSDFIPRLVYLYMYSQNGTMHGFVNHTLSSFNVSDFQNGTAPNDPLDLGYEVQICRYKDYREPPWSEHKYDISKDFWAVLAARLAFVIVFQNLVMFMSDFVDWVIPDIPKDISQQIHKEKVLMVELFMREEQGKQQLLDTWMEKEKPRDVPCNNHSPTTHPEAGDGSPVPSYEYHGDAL
IDE inh: inhibitors of human insulin-degrading enzyme in cells. P14735. HEK cells, FAbetaB cleavage, fluorescence polarization. inhibition, % at 5.59 µM. actives 0.41% (n = 320,000). AID 434962;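 active means percent inhibition above the average of all tested compounds plus 3 SD, set per screening campaign, cut at about 16% in these data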;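 further: IDE supplied by intact live HEK cells; FP after avidin binding of uncleaved biotin substrate so inhibition keeps polarization high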
IDE act: activators of human insulin-degrading enzyme in cells. actives 0.073% (n = 340,000). AID 493087. HEK cells, FAbeta-B cleavage, fluorescence polarization; 0% vehicle, 100% cell-free pure enzyme wells. P14735. activation, % at 5.96 µM;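 active means activation above the mean of all tested compounds plus 3 SD, set per screening campaign, cut at about 17% in these data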
CHT allo act: allosteric activators of human choline transporter CHT. Q9GZV3. CHT-expressing cells, membrane potential dye, choline EC20; stronger effect = higher value; LV-AA mutant CHT in HEK293 cells. B-score at 10 µM. actives 0.49% (n = 310,000);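 active means initial fluorescence not abnormally high and integrated response B-score, plate-corrected, over 3 SD above library mean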
CHT block: inhibitors of human choline transporter CHT; Q9GZV3; CHT-expressing cells, membrane potential dye, choline response; stronger effect = lower value; B-score at 10 µM; actives 0.86% (n = 310,000);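 active means B-score over 3 SD under the library average, and starting fluorescence ratio not unusually high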;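 further: choline stimulus applied at its EC90 after an EC20 pre-addition; B-score computed on integrated fluorescence ratio after choline addition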
TMEM16A act: activators or potentiators of mouse TMEM16A chloride channel | B-score at 10 µM | HEK293 TMEM16A/YFP-H148Q/I152L, iodide quench fluorescence; stronger effect = lower value | actives 0.3% (n = 340,000) | AID 623877;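 active means fluorescence-ratio B-score plate-corrected deviation score at least 3 library SD below zero, with starting fluorescence score within 5 deviations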;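 further: channel opened by trigger with iodide after compound preincubation; score built on the fluorescence ratio of max minus min over baseline; more negative score means more quench and so TMEM16A activation or potentiation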
TMEM16A reconf: re-confirmation of mouse TMEM16A chloride channel inhibitors; shares compounds with ANO1 block; HEK293 TMEM16A/YFP-H148Q, iodide quench fluorescence; ionomycin added to raise cell calcium; inhibition, % at 10 µM; actives 39% (n = 2,300);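 active means mean duplicate percent inhibition, scaled so buffer wells are 0 and the reference blocker 100, over three buffer SD above buffer mean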
HEK293 Ca mobil: alters calcium mobilization in TMEM16A HEK293 cells, counter-screen | TMEM16A/YFP HEK293, Fluo4 calcium mobilization | AID 652231 | shares compounds with ANO1 block | actives 2% (n = 2,300) | calcium response (% of ionomycin), % at 10 µM;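 active means duplicate-averaged calcium signal over 20% of the ionomycin maximum, relative to buffer baseline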;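 further: each well's signal is peak minus trough fluorescence divided by its pre-addition baseline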
YFP-HEK293 quench: counter-screen for TMEM16A inhibitors: effect in parental YFP-HEK293 cells; iodide YFP quench, ionomycin; YFP ratio F(max-min)/F0 at 10 µM; AID 652233; 2,300 tested, under 10 active; shares compounds with ANO1 block;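 active means yellow fluorescent protein signal ratio exceeding the buffer control mean by over 5 SD of those controls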;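 further: ratio is mean of duplicate wells from kinetic YFP trace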
ClC-1 inh: selectivity of TMEM16A inhibitors: inhibition of rat ClC-1 chloride channel; shares compounds with ANO1 block; CHO ClC-1-YFP, iodide influx fluorescence quench; iodide control reads 0, buffer control 100; ratio percent, % at 10 µM; 2,300 tested, under 10 active;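 active means duplicate-mean ratio percent above the mean of iodide-only control wells, which defines zero, plus 5 of their SD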;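 further: higher percent means stronger block of ClC-1 iodide influx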
Large screens that a line does not name were inactive (follow-up assays come after a bar, where shown).

O=C(Nc1nnc(SCCN2CCOCC2)s1)C1CC(=O)N(c2ccc(F)cc2)C1 (centres undefined)	none
O=C(NCc1ccncc1)c1nc(-c2ccc(C(F)(F)F)cc2)no1	ANO1 block 25 | TMEM16A reconf 18% | HEK293 Ca mobil inactive | YFP-HEK293 quench inactive | ClC-1 inh inactive
Cc1cccc(C(=O)OCC(=O)N2CCCCCC2)c1	none (no result: ANO1 block, CHT allo act, CHT block)
O=C(NCCOc1ccccc1)c1ccccc1Cl	none
Cc1cccc(NC(=S)NNC(=O)c2ccc(O)cc2O)c1C	none
CCCN1CCC(NC(=O)Cc2cccc(C)c2)CC1	none
CC1C/C(=N/N=C2/NC(=O)CS2)CC(C)(C)C1 (centres undefined)	ANO1 block 100 | TMEM16A reconf inactive | HEK293 Ca mobil inactive | YFP-HEK293 quench inactive | ClC-1 inh inactive
CC(C)CC(=O)c1c[nH]c(C(=O)NCCCN2CCOCC2)c1	ANO1 block 25 | TMEM16A reconf inactive | HEK293 Ca mobil inactive | YFP-HEK293 quench inactive | ClC-1 inh inactive
Nc1c(Cl)cc(C2=NCCn3c2c2ccc(C(F)(F)F)cc2[n+]3[O-])cc1Cl	none
C/C(O)=c1/ccc2cccc3nc(C)nc1c23	none | TMEM16A reconf inactive | HEK293 Ca mobil 102% | YFP-HEK293 quench inactive | ClC-1 inh inactive
CCCCOc1ccc(S(N)(=O)=O)cc1	none
c1ccc(CSc2nnc(-c3cccnc3)o2)cc1	none
N#CC1=C(N)NC(SCC(=O)c2ccc(Cl)cc2)=C(C#N)C12CCCC2	ANO1 block 100 | TMEM16A reconf inactive | HEK293 Ca mobil inactive | YFP-HEK293 quench inactive | ClC-1 inh inactive
CC(C)Nc1ncnc2c1cnn2Cc1ccccc1Cl	none
O=S(=O)(c1ccc(Br)cc1)N1CCCc2ccccc21	none
Cc1ccc(N(C(=O)c2csnn2)C(C(=O)NC2CCCCC2)c2ccccn2)cc1C (centres undefined)	none
O=C(CSc1nc2ccc([N+](=O)[O-])cc2[nH]1)NC1CCCCC1	ANO1 block 25 | TMEM16A reconf inactive | HEK293 Ca mobil inactive | YFP-HEK293 quench inactive | ClC-1 inh inactive
CC(C)CCC[C@@H](C)[C@H]1CC[C@H]2[C@@H]3C(=O)C=C4C[C@@H](O)CC[C@]4(C)[C@H]3CC[C@]12C	none
COc1ccc(/C(O)=C/C(=O)C(=O)NNC(=O)C(O)(c2ccccc2)c2ccccc2)cc1	ANO1 block 100, TMEM16A act -10 | TMEM16A reconf 20% | HEK293 Ca mobil inactive | YFP-HEK293 quench inactive | ClC-1 inh inactive
O=C(c1cccc(S(=O)(=O)Nc2ccccc2Cl)c1)N1CCCCCC1	none
CN(C)c1ccnc(SCc2ccccc2Cl)c1C#N	ANO1 block 25 | TMEM16A reconf inactive | HEK293 Ca mobil inactive | YFP-HEK293 quench inactive | ClC-1 inh inactive
CN1C(=O)N(C)c2cccc3cccc1c23	none
O=C(/C=C/c1cccc(Cl)c1Cl)OCC(=O)N1CCOCC1	none (no result: ANO1 block, IDE inh, CHT allo act, CHT block)
Cc1ccc(Cl)cc1N1CCN(C(=O)c2cc3c(=O)[nH]c4ccccc4c3n2C)CC1	ANO1 block 25 | TMEM16A reconf 38% | HEK293 Ca mobil inactive | YFP-HEK293 quench inactive | ClC-1 inh inactive
COc1cc(C(=O)NCCOc2ccccc2)c(Br)c(OC)c1OC	ANO1 block 25 | TMEM16A reconf inactive | HEK293 Ca mobil inactive | YFP-HEK293 quench inactive | ClC-1 inh inactive
COc1ccc(N2C(=O)CSC2c2ccc(F)cc2)cc1 (centres undefined)	none
COc1ccccc1NC(=O)COc1ccc(/C=N/NC(=O)CSCc2ccc(Cl)cc2)cc1	ANO1 block 100 | TMEM16A reconf 18.5% | HEK293 Ca mobil inactive | YFP-HEK293 quench inactive | ClC-1 inh inactive
Cc1ccc(NC(=O)Cc2ccsc2)cc1Cl	none
CCCNC(=O)C(Cc1cccc(OC)c1)NC(=O)c1ccc(C(C)(C)C)cc1 (centres undefined)	none (no result: ANO1 block, CHT allo act, CHT block)
O=c1c2c([nH]c3ccccc13)CCCCCC2	ANO1 block 25 | TMEM16A reconf inactive | HEK293 Ca mobil inactive | YFP-HEK293 quench inactive | ClC-1 inh inactive
c1coc(CNc2nc3nonc3nc2NCc2ccco2)c1	ANO1 block 25 | TMEM16A reconf inactive | HEK293 Ca mobil inactive | YFP-HEK293 quench inactive | ClC-1 inh inactive
Cc1cc(C(=O)CSc2nc3ccccc3o2)c(C)n1CC1CCCO1 (centres undefined)	ANO1 block 100 | TMEM16A reconf inactive | HEK293 Ca mobil inactive | YFP-HEK293 quench inactive | ClC-1 inh inactive
O=C(CCN=C1NS(=O)(=O)c2ccccc21)Nc1ccc(F)cc1Cl	none (no result: ANO1 block, CHT allo act, CHT block)
COc1ccccc1OCC(=O)c1[nH]c(C)c(C(C)=O)c1C	ANO1 block 25 | TMEM16A reconf inactive | HEK293 Ca mobil inactive | YFP-HEK293 quench inactive | ClC-1 inh inactive
O=C(Nc1ccccc1)N1CCN(Cc2ccc3c(c2)OCO3)CC1	ANO1 block 100 | TMEM16A reconf inactive | HEK293 Ca mobil inactive | YFP-HEK293 quench inactive | ClC-1 inh inactive
COc1ccc(N2CCN(C(c3ccc4ncccc4c3)c3nnnn3C(C)(C)C)CC2)cc1 (centres undefined)	none
O=C(/C=C/c1cccc(Cl)c1)Nc1ncccn1	none
